In PubChem BioAssay (NCATS):
Records with an inconclusive call do not appear. Unmarked numbers belong to inactive results. The source made the active and inactive calls. The call rests on the fitted dose curve; in most records, active means well fitted cell-killing curve with a large enough effect; inconclusive means small, poorly fitted or top-dose-only effect, or effect the other way; inactive means no such curve, though single readings can be large or run the other way.

Experiments:
[1] = Quantitative High-Throughput drug screen in 47 multiple myeloma cell lines against the NCATS MIPE library collection: LP1_DSMZ cell viability assay (AID 1918982); further: nearly all actives have a fitted effect of over 35% in size
How it was run: (§1)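 MIPE 4.0 approved/investigational drugs; 500 cells/well; 48 h 37 °C humidified 5% CO2; CTG luminescence readout; DMSO = 100%, media = 0% viability.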

[2] = Quantitative High-Throughput drug screen in 47 multiple myeloma cell lines against the NCATS MIPE library collection: KMS28PE_JCRB cell viability assay (AID 1918983); further: nearly all actives have a fitted effect of over 35% in size
How it was run: as §1

[3] = Quantitative High-Throughput drug screen in 47 multiple myeloma cell lines against the NCATS MIPE library collection: KMS34_JCRB cell viability assay (AID 1918985); further: nearly all actives have a fitted effect of over 40% in size
How it was run: as §1

[4] = Quantitative High-Throughput drug screen in 47 multiple myeloma cell lines against the NCATS MIPE library collection: OCIMY7_PLB cell viability assay (AID 1918987); details: OCI-MY7 myeloma viability, CellTiter-Glo ATP, 48 h; viability (% of DMSO): at 45.8 µM (top of the series); further: nearly all actives have a fitted effect of over 65% in size
How it was run: as §1

[5] = Quantitative High-Throughput drug screen in 47 multiple myeloma cell lines against the NCATS MIPE library collection: OCIMY5_PLB cell viability assay (AID 1918988); further: nearly all actives have a fitted effect of over 65% in size
How it was run: as §1

[6] = Quantitative High-Throughput drug screen in 47 multiple myeloma cell lines against the NCATS MIPE library collection: OPM1_PLB cell viability assay (AID 1918989); further: nearly all actives have a fitted effect of over 40% in size
How it was run: as §1

[7] = Quantitative High-Throughput drug screen in 47 multiple myeloma cell lines against the NCATS MIPE library collection: SKMM1_PLB cell viability assay (AID 1919863); details: SKMM1 myeloma viability, CellTiter-Glo ATP, 48 h; viability: stronger effect = lower value; further: nearly all actives have a fitted effect of over 35% in size
How it was run: as §1

[8] = Quantitative High-Throughput drug screen in 47 multiple myeloma cell lines against the NCATS MIPE library collection: XG6_PLB cell viability assay (AID 1919865); further: nearly all actives have a fitted effect of over 40% in size
How it was run: as §1

[9] = Quantitative High-Throughput drug screen in 47 multiple myeloma cell lines against the NCATS MIPE library collection: XG1_PLB cell viability assay (AID 1919866); further: nearly all actives have a fitted effect of over 35% in size
How it was run: as §1

[10] = Quantitative High-Throughput drug screen in 47 multiple myeloma cell lines against the NCATS MIPE library collection: VP6_DJ cell viability assay (AID 1919867); further: nearly all actives have a fitted effect of over 40% in size
How it was run: as §1

[11] = Quantitative High-Throughput drug screen in 47 multiple myeloma cell lines against the NCATS MIPE library collection: UTMC2_PLB cell viability assay (AID 1919868); details: CellTiter-Glo ATP luminescence, 48 h; viability (% of DMSO control): at 45.8 µM (top of the series); further: nearly all actives have a fitted effect of over 55% in size
How it was run: as §1

[12] = Quantitative High-Throughput drug screen in 47 multiple myeloma cell lines against the NCATS MIPE library collection: PE2_PLB cell viability assay (AID 1919869); further: nearly all actives have a fitted effect of over 35% in size
How it was run: as §1

[13] = Quantitative High-Throughput drug screen in 47 multiple myeloma cell lines against the NCATS MIPE library collection: RPMI8226_ATCC cell viability assay (AID 1919871); further: nearly all actives have a fitted effect of over 30% in size
How it was run: as §1

[14] = Quantitative High-Throughput drug screen in 47 multiple myeloma cell lines against the NCATS MIPE library collection: OPM2_DSMZ cell viability assay (AID 1919872); further: nearly all actives have a fitted effect of over 30% in size
How it was run: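 We plated 500 myeloma cells per well, pinned in MIPE 4.0 compounds, and incubated for 48 hours at 37C. ATP was then quantified with CellTiter-Glo, with DMSO and media-only wells defining 100% and 0%.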

[15] = Quantitative High-Throughput drug screen in 47 multiple myeloma cell lines against the NCATS MIPE library collection: KMS11_JCRBsus cell viability assay (AID 1919873); further: nearly all actives have a fitted effect of over 50% in size
How it was run: as §1

[16] = Quantitative High-Throughput drug screen in 47 multiple myeloma cell lines against the NCATS MIPE library collection: KMS28BM_JCRB cell viability assay (AID 1919874); further: nearly all actives have a fitted effect of over 35% in size
How it was run: as §1

[17] = Quantitative High-Throughput drug screen in 47 multiple myeloma cell lines against the NCATS MIPE library collection: U266_ATCC cell viability assay (AID 1919864); further: nearly all actives have a fitted effect of over 35% in size
How it was run: as §1

[18] = Quantitative High-Throughput drug screen in 47 multiple myeloma cell lines against the NCATS MIPE library collection: PCM6_Riken cell viability assay (AID 1919870); further: nearly all actives have a fitted effect of over 30% in size
How it was run: as §1

[19] = Quantitative High-Throughput drug screen in 47 multiple myeloma cell lines against the NCATS MIPE library collection: L363_DSMZ cell viability assay (AID 1918984); further: nearly all actives have a fitted effect of over 40% in size
How it was run: as §1
Potency means the concentration at half of the fitted maximal effect.

Row | SMILES | Potency [1] | Potency [2] | Potency [3] | Potency [4] | Potency [5] | Potency [6] | Potency [7] | Potency [8] | Potency [9] | Potency [10] | Potency [11] | Potency [12] | Potency [13] | Potency [14] | Potency [15] | Potency [16] | Potency [17] | Potency [18] | Potency [19] | viability [7] [%]
1 | CCOc1cc2c(c(F)c1OCC)C(=N)N(CC(=O)c1cc(N3CCOCC3)c(OC)c(C(C)(C)C)c1)C2 | 16.6 µM (active) | 20.9 µM (active) | 23.5 µM (active) | 7.43 µM (active) | 16.6 µM (active) | 14.8 µM (active) | 20.9 µM (active) | 9.35 µM (active) | 8.33 µM (active) | 9.35 µM (active) | 7.43 µM (active) | 20.9 µM (active) | 18.7 µM (active) | 18.7 µM (active) | 7.43 µM (active) | 8.33 µM (active) |  |  |  | 
2 | CS(=O)(=O)N1CCc2c(-c3cnc(N)nc3)nc(N3CCOCC3)nc21 | 0.0332 µM (active) | 0.118 µM (active) | 0.833 µM (active) |  | 0.332 µM (active) |  |  | 0.743 µM (active) | 0.372 µM (active) | 0.418 µM (active) | 0.001 µM (active) |  |  | 1.05 µM (active) |  |  | 0.296 µM (active) | 5.26 µM (active) |  | 
3 | C[N+]1(C)[C@@H]2C[C@@H](OC(=O)C(O)(c3cccs3)c3cccs3)C[C@H]1[C@@H]1O[C@@H]12 | inactive | inactive |  |  | inactive | inactive |  | inactive | inactive |  | inactive | inactive | inactive | inactive | inactive | inactive |  | inactive | inactive | 
4 | CC(N[C@H]1CCCC[C@H]1NC(=O)c1ccc(Cl)cc1)c1cccc2ccccc12 (stereo not given in full) | inactive | inactive |  |  |  | inactive |  |  |  |  |  |  | inactive | inactive |  | 18.7 µM (active) | inactive |  | 0.0833 µM (active) | 94.8
5 | N#CC(=C(N)Sc1ccc(N)cc1)c1ccccc1C(F)(F)F | 16.6 µM (active) | 6.62 µM (active) | inactive | 0.148 µM (active) | 16.6 µM (active) |  | 7.43 µM (active) |  | 2.96 µM (active) |  |  | 2.96 µM (active) | 13.2 µM (active) | inactive |  | inactive |  | inactive |  | 
6 | CN1C(C(=O)Nc2ccccn2)=C(O)c2sc(Cl)cc2S1(=O)=O | 4.69 µM (active) | 4.69 µM (active) | 2.96 µM (active) |  | 2.96 µM (active) | 4.18 µM (active) |  | 2.09 µM (active) | 1.66 µM (active) | 3.32 µM (active) | 4.69 µM (active) | 3.72 µM (active) |  | inactive |  | inactive |  | 2.64 µM (active) |  | 
